From PubChem BioAssay (EPA / NIEHS)
Activity calls are given as the source filed them. Rule for the calls: active = hit-call score of the fitted dose curve at least 0.9, where 1 is the maximum; inactive = score below 0.9.

What was measured:
Settings in all cases: mRNA level, 48 h; actives raise or lower the signal
[1] = read-out: Lipase C (LIPC), LIPC (gene 3990); experiment: LTEA_HepaRG_LIPC: Life Technologies and Expression Analysis (LTEA) Assay for Lipase C (LIPC) using HepaRG (AID 2283514)
Method in brief: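 Read-out is LIPC transcript level by TaqMan qRT-PCR, normalized to three housekeeping genes, after 48 h chemical treatment of human HepaRG liver cells. Curves span eight concentrations topping at 100 uM; activity in either direction scored relative to 0.5% DMSO.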

[2] = read-out: Lipoprotein lipase (LPL), LPL (gene 4023); experiment: LTEA_HepaRG_LPL: Life Technologies and Expression Analysis (LTEA) Assay for Lipoprotein lipase (LPL) using HepaRG (AID 2283515)
Method in brief: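 Read-out is LPL transcript level by qRT-PCR, normalized to three housekeeping genes and fitted bidirectionally against the DMSO control. Human HepaRG cells received chemicals for 48 h at up to 100 uM.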

[3] = read-out: MicroRNA 122 (MIR122), gene 406906; experiment: LTEA_HepaRG_MIR122: Life Technologies and Expression Analysis (LTEA) Assay for MicroRNA 122 (MIR122) using HepaRG (AID 2283516); note: the transcript read is the microRNA miR-122
Method in brief: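 Differentiated human HepaRG cells were exposed 48 h in serum-free induction medium to eight half-log concentrations (top 100 uM, 0.5% DMSO). Transcript level was measured by TaqMan qRT-PCR, normalized to ACTB, GAPDH and POLR2A, and fitted bidirectionally versus DMSO.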

[4] = read-out: matrix metalloproteinase-10 (MMP10), MMP10 (gene 4319); experiment: LTEA_HepaRG_MMP10: Life Technologies and Expression Analysis (LTEA) Assay for matrix metalloproteinase-10 (MMP10) using HepaRG (AID 2283517)
Method in brief: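 Gain or loss of MMP10 mRNA is fitted relative to the 0.5% DMSO vehicle. The human hepatic line HepaRG receives a 48-hour serum-free exposure, in duplicate, with a maximum concentration of 100 uM.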

MYC, MYC (gene 4609) = experiment: LTEA_HepaRG_MYC: Life Technologies and Expression Analysis (LTEA) Assay for MYC using HepaRG (AID 2283518)
Method in brief: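 Cells are thawed, plated and cultured 48 h, then treated for 48 h with test chemicals (eight half-log concentrations from 100 uM, 0.5% DMSO vehicle). RNA is isolated and MYC expression quantified by qRT-PCR against three housekeeping genes.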

[5] = read-out: matrix metalloproteinase-3 (MMP3), MMP3 (gene 4314); experiment: LTEA_HepaRG_MMP3: Life Technologies and Expression Analysis (LTEA) Assay for matrix metalloproteinase-3 (MMP3) using HepaRG (AID 2283519)
Method in brief: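 HepaRG, human; 48 h dosing, 8 conc. (max 100 uM, half-log), duplicate, 0.5% DMSO. Readout: MMP3 transcript by Fluidigm TaqMan qRT-PCR, ACTB/GAPDH/POLR2A-normalised. Gain or loss fitted vs DMSO.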

[6] = read-out: Paternally Expressed 10 (PEG10), PEG10 (gene 23089); experiment: LTEA_HepaRG_PEG10: Life Technologies and Expression Analysis (LTEA) Assay for Paternally Expressed 10 (PEG10) using HepaRG (AID 2283520)
Method in brief: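 Differentiated HepaRG cells, plated 48 h then switched to serum-free induction medium, were exposed in duplicate for 48 h to eight half-log concentrations topping at 100 uM in 0.5% DMSO. PEG10 mRNA was quantified by TaqMan qRT-PCR, normalised to ACTB, GAPDH and POLR2A.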

[7] = read-out: Nuclear factor NF-kappa-B p105 subunit (Homo sapiens) (UniProt P19838); experiment: LTEA_HepaRG_NFKB1: Life Technologies and Expression Analysis (LTEA) Assay for Nuclear Factor Kappa B Subunit 1 (NFKB1) using HepaRG (AID 2283521)
Method in brief: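 Differentiated human HepaRG cells in serum-free induction medium with 0.5% DMSO were exposed for 48 h to eight half-log concentrations, top 100 uM, in duplicate. NFKB1 mRNA measured by Fluidigm TaqMan qRT-PCR, normalised to ACTB, GAPDH and POLR2A; bidirectional fit versus DMSO.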

[8] = read-out: Protein phosphatase 2A (PPP2R4), PTPA (gene 5524); experiment: LTEA_HepaRG_PPP2R4: Life Technologies and Expression Analysis (LTEA) Assay for Protein phosphatase 2A (PPP2R4) using HepaRG (AID 2283522)
Method in brief: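 Differentiated HepaRG cells in serum-free induction medium were exposed in duplicate for 48 h to eight concentrations, top 100 uM with half-log dilutions, in 0.5% DMSO. PPP2R4 mRNA was quantified by TaqMan qRT-PCR, normalized to ACTB, GAPDH and POLR2A.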

[9] = read-out: Phosphatase and tensin (PTEN), PTEN (gene 5728); experiment: LTEA_HepaRG_PTEN: Life Technologies and Expression Analysis (LTEA) Assay for Phosphatase and tensin (PTEN) using HepaRG (AID 2283523)
Method in brief: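 Read-out is PTEN transcript level by multiplexed TaqMan qRT-PCR after 48 h chemical treatment of human HepaRG cultures in serum-free induction medium. Concentrations spanned 100 uM downward in half-log steps, 0.5% DMSO throughout; activity fitted in both directions against vehicle.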

Nuclear factor NF-kappa-B p105 subunit (Homo sapiens), sequence (P19838 whole entry, looked up): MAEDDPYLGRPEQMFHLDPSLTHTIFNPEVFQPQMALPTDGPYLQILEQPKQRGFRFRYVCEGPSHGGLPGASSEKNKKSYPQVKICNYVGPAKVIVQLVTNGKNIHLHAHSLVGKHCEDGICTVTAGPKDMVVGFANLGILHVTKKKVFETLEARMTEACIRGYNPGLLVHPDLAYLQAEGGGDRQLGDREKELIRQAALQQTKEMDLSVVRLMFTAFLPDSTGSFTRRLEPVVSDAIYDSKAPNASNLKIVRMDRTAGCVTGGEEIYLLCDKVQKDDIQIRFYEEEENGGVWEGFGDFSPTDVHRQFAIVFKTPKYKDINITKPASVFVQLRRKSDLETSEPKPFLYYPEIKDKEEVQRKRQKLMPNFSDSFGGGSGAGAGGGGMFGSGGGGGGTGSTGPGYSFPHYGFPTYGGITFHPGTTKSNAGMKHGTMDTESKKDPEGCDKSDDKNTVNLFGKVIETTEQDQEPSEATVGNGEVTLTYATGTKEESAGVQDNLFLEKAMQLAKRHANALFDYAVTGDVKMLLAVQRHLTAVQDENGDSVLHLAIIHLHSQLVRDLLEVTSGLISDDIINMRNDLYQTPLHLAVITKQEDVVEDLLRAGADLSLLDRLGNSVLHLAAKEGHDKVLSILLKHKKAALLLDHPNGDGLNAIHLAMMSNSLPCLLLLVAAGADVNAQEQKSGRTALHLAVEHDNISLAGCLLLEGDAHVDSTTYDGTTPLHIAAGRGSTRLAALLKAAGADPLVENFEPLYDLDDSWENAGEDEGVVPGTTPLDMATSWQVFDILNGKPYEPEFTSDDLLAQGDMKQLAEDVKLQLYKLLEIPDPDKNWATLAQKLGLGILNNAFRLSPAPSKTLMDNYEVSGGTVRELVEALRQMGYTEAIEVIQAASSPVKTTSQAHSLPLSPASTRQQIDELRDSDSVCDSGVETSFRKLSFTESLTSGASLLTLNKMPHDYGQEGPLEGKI

Nc1nc(Cl)nc2c1ncn2[C@H]1C[C@H](O)[C@@H](CO)O1
AC50 [1]: 1.03 µM (active) | AC50 [2]: 1.03 µM (active) | AC50 [3]: 1.55 µM (active) | AC50 [4]: 1.72 µM (active) | outcome (MYC, MYC (gene 4609)): inactive | AC50 [5]: 3.75 µM (active) | AC50 [6]: 0.636 µM (active) | outcome [7]: inactive | AC50 [8]: 1.92 µM (active) | AC50 [9]: 3.12 µM (active)

CC(=O)[C@@]1(O)CC[C@H]2[C@@H]3CCC4=CC(=O)CC[C@]4(C)[C@H]3CC[C@@]21C
outcome [1]: inactive | outcome [2]: inactive | outcome [3]: inactive | outcome [4]: inactive | outcome (MYC, MYC (gene 4609)): inactive | outcome [5]: inactive | AC50 [6]: 7.76 µM (active) | outcome [7]: inactive | outcome [8]: inactive | outcome [9]: inactive

COc1ccc(OC(F)(F)F)cc1CN[C@H]1CCCN[C@H]1c1ccccc1
outcome [1]: inactive | AC50 [2]: 82.9 µM (active) | outcome [3]: inactive | AC50 [4]: 75.8 µM (active) | AC50 (MYC, MYC (gene 4609)): 7.25 µM (active) | AC50 [5]: 80.2 µM (active) | AC50 [6]: 55.2 µM (active) | outcome [7]: inactive | AC50 [8]: 90 µM (active)

O=C1CCCCC1
outcome [1]: inactive | outcome [2]: inactive | outcome [3]: inactive | outcome [4]: inactive | outcome (MYC, MYC (gene 4609)): inactive | outcome [5]: inactive | outcome [6]: inactive | outcome [7]: inactive | outcome [8]: inactive | outcome [9]: inactive

Cc1c(C)c2c(c(C)c1O)CCC(C)(COc1ccc(CC3SC(=O)NC3=O)cc1)O2 (centres undefined)
AC50 [1]: 25.1 µM (active) | AC50 [2]: 4.12 µM (active) | AC50 [3]: 83.9 µM (active) | AC50 [4]: 48.5 µM (active) | outcome (MYC, MYC (gene 4609)): inactive | outcome [5]: inactive | AC50 [6]: 91.5 µM (active) | AC50 [7]: 77 µM (active) | outcome [8]: inactive | outcome [9]: inactive

CCCCc1nc2cccnc2n1Cc1ccc(-c2ccccc2-c2nnn[nH]2)cc1
outcome [1]: inactive | outcome [2]: inactive | outcome [3]: inactive | outcome [4]: inactive | outcome (MYC, MYC (gene 4609)): inactive | AC50 [5]: 50 µM (active) | AC50 [6]: 74.6 µM (active) | outcome [7]: inactive | outcome [8]: inactive | outcome [9]: inactive

C#CC(O)C(CC)CCCC (centres undefined)
outcome [1]: inactive | outcome [2]: inactive | outcome [3]: inactive | outcome [4]: inactive | outcome (MYC, MYC (gene 4609)): inactive | outcome [5]: inactive | outcome [6]: inactive | outcome [7]: inactive | outcome [8]: inactive | outcome [9]: inactive

N[C@@H](Cc1c[nH]c2ccccc12)C(=O)O
outcome [1]: inactive | outcome [2]: inactive | outcome [3]: inactive | outcome [4]: inactive | outcome (MYC, MYC (gene 4609)): inactive | outcome [5]: inactive | outcome [6]: inactive | outcome [7]: inactive | outcome [8]: inactive | outcome [9]: inactive

CN(C)CCCN1c2ccccc2Sc2ccc(Cl)cc21
outcome [1]: inactive | outcome [2]: inactive | AC50 [3]: 85.7 µM (active) | AC50 [4]: 85.1 µM (active) | AC50 (MYC, MYC (gene 4609)): 87.5 µM (active) | outcome [5]: inactive | AC50 [6]: 18.2 µM (active) | AC50 [7]: 78.4 µM (active) | outcome [8]: inactive | AC50 [9]: 78 µM (active)

CCCCC(CC)CO (centres undefined)
outcome [1]: inactive | outcome [2]: inactive | outcome [3]: inactive | outcome [4]: inactive | outcome (MYC, MYC (gene 4609)): inactive | outcome [5]: inactive | outcome [6]: inactive | outcome [7]: inactive | outcome [9]: inactive

Cc1cc(Cc2ccc(N)c(C)c2)ccc1N
outcome [1]: inactive | outcome [2]: inactive | outcome [3]: inactive | outcome [4]: inactive | outcome (MYC, MYC (gene 4609)): inactive | outcome [5]: inactive | outcome [6]: inactive | outcome [7]: inactive | outcome [8]: inactive | outcome [9]: inactive

CC(=O)OCC(COC(C)=O)OC(C)=O
outcome [1]: inactive | outcome [2]: inactive | outcome [3]: inactive | outcome [4]: inactive | outcome (MYC, MYC (gene 4609)): inactive | outcome [5]: inactive | outcome [6]: inactive | outcome [7]: inactive | outcome [9]: inactive

O=C1OC(c2ccc(O)cc2)(c2ccc(O)cc2)c2ccccc21
AC50 [1]: 77.4 µM (active) | AC50 [2]: 72.5 µM (active) | AC50 [3]: 50 µM (active) | outcome [4]: inactive | outcome (MYC, MYC (gene 4609)): inactive | outcome [5]: inactive | AC50 [6]: 76.1 µM (active) | outcome [7]: inactive | outcome [8]: inactive | outcome [9]: inactive

Cc1ccc(-c2cc(C(F)(F)F)nn2-c2ccc(S(N)(=O)=O)cc2)cc1
outcome [1]: inactive | AC50 [2]: 87.4 µM (active) | outcome [3]: inactive | outcome [4]: inactive | AC50 (MYC, MYC (gene 4609)): 67.3 µM (active) | outcome [5]: inactive | AC50 [6]: 64.2 µM (active) | AC50 [7]: 70.2 µM (active) | outcome [8]: inactive | outcome [9]: inactive

COC(=O)CCC(=O)OC
outcome [1]: inactive | outcome [2]: inactive | outcome [3]: inactive | outcome [4]: inactive | outcome (MYC, MYC (gene 4609)): inactive | outcome [5]: inactive | outcome [6]: inactive | outcome [7]: inactive | outcome [9]: inactive

CCCCOC(=O)CCCCC(=O)OCCCC
outcome [1]: inactive | outcome [2]: inactive | outcome [3]: inactive | outcome [4]: inactive | outcome (MYC, MYC (gene 4609)): inactive | outcome [5]: inactive | outcome [6]: inactive | outcome [7]: inactive | outcome [9]: inactive

CO[C@@H]1COCC[C@@H]1N[C@@H]1CC[C@@](C(=O)N2CCc3ncc(C(F)(F)F)cc3C2)(C(C)C)C1
outcome [1]: inactive | outcome [2]: inactive | outcome [3]: inactive | outcome [4]: inactive | outcome (MYC, MYC (gene 4609)): inactive | outcome [5]: inactive | outcome [6]: inactive | outcome [7]: inactive | outcome [9]: inactive

CCCCCCCC(=O)OC
outcome [1]: inactive | AC50 [2]: 12.4 µM (active) | outcome [3]: inactive | outcome [4]: inactive | outcome (MYC, MYC (gene 4609)): inactive | outcome [5]: inactive | outcome [6]: inactive | outcome [7]: inactive | AC50 [9]: 12.2 µM (active)

CCN(CC)CCOc1ccc(C(=C(Cl)c2ccccc2)c2ccccc2)cc1
AC50 [1]: 24.1 µM (active) | AC50 [2]: 17.8 µM (active) | AC50 [3]: 78.8 µM (active) | AC50 [4]: 28.8 µM (active) | AC50 (MYC, MYC (gene 4609)): 56.1 µM (active) | outcome [5]: inactive | outcome [6]: inactive | AC50 [7]: 77.1 µM (active) | AC50 [9]: 78.5 µM (active)

O=C1NC(=O)C(c2ccccc2)(c2ccccc2)N1
outcome [1]: inactive | outcome [2]: inactive | outcome [3]: inactive | outcome [4]: inactive | outcome (MYC, MYC (gene 4609)): inactive | outcome [5]: inactive | outcome [6]: inactive | outcome [8]: inactive | outcome [9]: inactive

CC1(C)C(=O)NC(=O)N1CO
outcome [1]: inactive | outcome [2]: inactive | outcome [3]: inactive | outcome [4]: inactive | outcome (MYC, MYC (gene 4609)): inactive | outcome [5]: inactive | outcome [6]: inactive | outcome [7]: inactive | outcome [9]: inactive

C=CCCCCCCCCCCCC
outcome [1]: inactive | outcome [2]: inactive | outcome [3]: inactive | outcome [4]: inactive | outcome (MYC, MYC (gene 4609)): inactive | outcome [5]: inactive | outcome [6]: inactive | outcome [7]: inactive | outcome [9]: inactive
